Experimental data from PubChem BioAssay AID2562 (National Center for Advancing Translational Sciences (NCATS), 2010).
Inconclusive results are not listed. Calls come from the whole dose curve; as a rule, active = well fitted curve in the direction sought with a large enough effect; inconclusive = small, poorly fitted or top-dose-only effect, or effect the other way, or another doubt; inactive = no such curve, though single readings can be large or run the other way.

target: Pyruvate kinase PKLR (Homo sapiens) (UniProt P30613); assay: Secondary LDH Assay for Activators of Human Reticulocyte Pyruvate Kinase: for Probe SAR; settings: purified hPK-R, LDH-coupled NADH fluorescence kinetic; series mostly up to 58.4 µM; activity change, positive = activation: at the top concentration
Sequence (P30613 whole entry, looked up): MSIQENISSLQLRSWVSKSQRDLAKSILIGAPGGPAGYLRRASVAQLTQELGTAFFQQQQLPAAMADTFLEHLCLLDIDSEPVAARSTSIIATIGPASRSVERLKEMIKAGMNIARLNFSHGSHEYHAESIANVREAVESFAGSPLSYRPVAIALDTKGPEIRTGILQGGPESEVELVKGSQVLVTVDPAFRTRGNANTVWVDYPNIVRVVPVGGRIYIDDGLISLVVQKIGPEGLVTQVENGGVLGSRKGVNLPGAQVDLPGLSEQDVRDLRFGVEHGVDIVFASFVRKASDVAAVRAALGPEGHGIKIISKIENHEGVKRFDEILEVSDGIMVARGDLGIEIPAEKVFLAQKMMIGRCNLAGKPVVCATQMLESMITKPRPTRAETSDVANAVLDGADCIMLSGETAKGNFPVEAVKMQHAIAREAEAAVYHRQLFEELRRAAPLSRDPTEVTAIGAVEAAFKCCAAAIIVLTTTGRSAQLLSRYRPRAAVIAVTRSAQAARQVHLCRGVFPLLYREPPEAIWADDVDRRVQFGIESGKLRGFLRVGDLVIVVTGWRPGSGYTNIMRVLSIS
From the text: NIH Chemical Genomics Center [NCGC] Wael M. Rabeh, Lyudmila Nedyalkova and Hee-Wan Park [Structural Genomics Consortium, 100 College St. Toronto, Ontario, Canada] NCGC Assay Overview: Human pyruvate kinase reticulocyte (hPK-R) enzyme was supplied as a highly purified (>95% pure) preparation from Structural Genomics Consortium in Toronto (Ontario, Canada) and a secondary assay was used to evaluate compounds. This assay couples the formation of pyruvate from hPK-R using lactate dehydrogenase (LDH) and NADH. The depletion of NADH is followed in a fluorescent-based kinetic assay that follows the formation of pyruvate to lactate, as catalyzed LDH. Pyruvate kinase substrates, PEP and ADP, were present in the assay at 0.1 mM and 4 mM respectively. In this kinetic assay initial rates were determined by following the fluorescence of NADH depletion.
NCGC Assay Protocol Summary: Three uL of substrate mix (final concentration, 50 mM Tris-Cl pH 8.0, 200 mM KCl, 15 mM MgCl2, 0.1 mM PEP, 4.0 mM ADP, and 0.2 mM NADH) was dispensed into black-solid 1536 well plates. 23 nL of compounds were delivered by a pin tool and 1 uL of enzyme mix (final concentrations, 10 nM hPK-R and 1 uM of LDH) was added. Plates were immediately placed in ViewLux (Perkin Elmer) and NADH fluorescence was determined at 30 second exposure intervals for between 3 and 6 minutes. Data were normalized to the uninhibited and EC100 activation using known activators such as fructose-bis-phosphate.

Activity change, positive = activation, inactive:
Cc1nc(-c2ccc(S(=O)(=O)Nc3ccc(C)c(C)c3)s2)cs1 20.7%
Cc1ccc(NS(=O)(=O)c2cc3c(cc2N(C)C)CCC(=O)N3)cc1C 6.64%
O=C1c2ccccc2C(=O)N1Cc1ccccc1 -4.18%
O=C1c2ccccc2C(=O)N1c1cccc(Cl)c1 -6.91%
O=S1(=O)N=C(Oc2ccc(Cl)cc2)c2ccccc21 11.9%
O=C1c2ccccc2C(=O)N1c1ccc2ccccc2n1 -3.58%
Cc1ccc(NS(=O)(=O)c2ccc3c(c2)oc(=O)n3C)cc1C 15.8%
Cc1ccc(NS(=O)(=O)c2cccc(C(=O)O)c2)cc1C 12.2%
Cc1ccc(NS(=O)(=O)c2ccc(N3CCCC3=O)cc2)cc1C 1.79%
CSc1cc2c(s1)c1cnn(Cc3cccc(N)c3)c(=O)c1n2C 21.1%
O=C1c2ccccc2C(=O)N1c1cccc2cccnc12 -6.84%
COc1cccc(OC2=NS(=O)(=O)c3ccccc32)c1 17.7%
COc1cccc(N2C(=O)c3ccccc3C2=O)n1 8.18%
O=C1CCc2cc(S(=O)(=O)Nc3cccc(F)c3)ccc2N1 10.9%
Cc1ccc(N(C)S(=O)(=O)c2ccc3c(c2)CCC(=O)N3)cc1C 10.7%
O=C1CCc2cc(S(=O)(=O)Nc3ccc(-c4ccccc4)cc3)ccc2N1 -1.35%
Cc1ccc(NS(=O)(=O)c2cc3c(cc2C)NC(=O)CO3)cc1C 27.4%
COc1ccc(OC2=NS(=O)(=O)c3ccccc32)cc1 12.6%
O=C1c2ccccc2C(=O)N1c1ccc2ncccc2c1 0.155%
Cc1ccc(N[S+](=O)([O-])c2cc3c(cc2CCc2ccccc2)NC(=O)CO3)cc1C 16.6%
CC(=O)N1CCCc2cc(S(=O)(=O)Nc3ccc(C)c(C)c3)ccc21 6.74%
O=S1(=O)N=C(Oc2ccccc2)c2ccccc21 7.61% [at 82.8 µM]
COc1cc(N2C(=O)c3ccccc3C2=O)c2ncccc2c1 -7.54%
Cc1ccc(NS(=O)(=O)c2cc3c(cc2/C=C/c2ccccc2)NC(=O)CO3)cc1C 7.5%
COc1cccc(N2C(=O)c3ccccc3C2=O)c1 10.9%
Cc1ccc2nc(-c3cccs3)c(Nc3ccccc3)n2c1 -11.4%
COc1ccccc1OC1=NS(=O)(=O)c2ccccc21 7.5%
Cc1ccc(NS(=O)(=O)c2cc3c(cc2-c2cn[nH]c2)NC(=O)CO3)cc1C 20.6%
Cc1ccc(NS(=O)(=O)c2ccc3c(ccn3C)c2)cc1C 15.4%
O=C1c2ccccc2C(=O)N1c1cccc(=O)[nH]1 16.3%
Cc1ccc(NS(=O)(=O)c2cc3c(cc2Cl)NC(=O)C3)cc1C 9.95%
Cc1ccc(NS(=O)(=O)c2cc3c(cc2F)NC(=O)CC3)cc1C 29.9%
Cc1ccn2c(NC3CCCCC3)c(-c3ccc(C)o3)nc2c1 -17.6%
O=C1c2ccccc2C(=O)N1c1cncc2ccccc12 0.998%
O=C1NS(=O)(=O)c2ccccc21 -1.26%
Cc1ccc(NS(=O)(=O)c2cc3c(cc2Cl)NC(=O)CO3)cc1C 16.5%
Cc1ccc(NS(=O)(=O)c2ccc(F)cc2)cc1C 18.4%
Cc1ccc(NS(=O)(=O)c2cc3c(cc2-c2ccccc2)NC(=O)CO3)cc1C -2.67%
Cc1ccc(NS(=O)(=O)c2cc3c(cc2N2CCC2)NC(=O)CC3)cc1C 5.56%
Cc1ccc2nc(-c3ccc(C)o3)c(NC3CCCC3)n2c1 -15.8%
